# PubChem BioAssay (EPA / NIEHS)
# Activity calls are given as the source filed them. Rule for the calls: active = hit-call score of the fitted dose curve at least 0.9, where 1 is the maximum; inactive = score below 0.9.
# Tests used:
# Settings in all cases: mRNA level, 48 h; actives raise or lower the signal
# [1] = read-out: growth arrest and DNA damage 45 (GADD45A), GADD45A (gene 1647); assay: LTEA_HepaRG_GADD45A: Life Technologies and Expression Analysis (LTEA) Assay for growth arrest and DNA damage 45 (GADD45A) using HepaRG (AID 2283458)
# In short: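 GADD45A expression was measured by TaqMan qRT-PCR against three housekeeping genes (ACTB, GAPDH, POLR2A) after 48 h treatment of HepaRG cells. Eight-point half-log series up to 100 uM in 0.5% DMSO, run in duplicate.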
# [2] = read-out: Forkhead box O3 (FOXO3), FOXO3 (gene 2309); assay: LTEA_HepaRG_FOXO3: Life Technologies and Expression Analysis (LTEA) Assay for Forkhead box O3 (FOXO3) using HepaRG (AID 2283459)
# In short: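 FOXO3 transcript measured by qRT-PCR (normalized to ACTB, GAPDH, POLR2A) after 48 h exposure of HepaRG cells in serum-free induction medium. Duplicates, eight half-log concentrations up to 100 uM, 0.5% DMSO; gain or loss fitted against DMSO.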
# [3] = read-out: ABC Transporter (ABCB1), ABCB1 (gene 5243); assay: LTEA_HepaRG_ABCB1: Life Technologies and Expression Analysis (LTEA) Assay for ABC Transporter (ABCB1) using HepaRG (AID 2283460)
# In short: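 ABCB1 transcript level measured by TaqMan qRT-PCR against three housekeeping genes after 48 h chemical exposure of differentiated HepaRG cells. Top concentration 100 uM, half-log steps, eight points, 0.5% DMSO vehicle; bidirectional fit relative to DMSO.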
# [4] = read-out: growth arrest and DNA damage 45 (GADD45B), GADD45B (gene 4616); assay: LTEA_HepaRG_GADD45B: Life Technologies and Expression Analysis (LTEA) Assay for growth arrest and DNA damage 45 (GADD45B) using HepaRG (AID 2283461)
# In short: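 qRT-PCR read-out (Fluidigm TaqMan, housekeeping-normalized) of mRNA change in human HepaRG cells after 48 h chemical exposure; 8-point curve, top 100 uM, half-log steps, 0.5% DMSO vehicle; gain or loss fitted relative to DMSO baseline.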
# [5] = read-out: ABC Transporter (ABCB11), ABCB11 (gene 8647); assay: LTEA_HepaRG_ABCB11: Life Technologies and Expression Analysis (LTEA) Assay for ABC Transporter (ABCB11) using HepaRG (AID 2283463)
# In short: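 ABCB11 transcript levels quantified by TaqMan qRT-PCR against three housekeeping genes after 48 h chemical exposure of HepaRG cultures. Concentrations up to 100 uM in half-log steps, 0.5% DMSO vehicle; both induction and suppression scored.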
# [6] = read-out: Peroxisomal acyl-coenzyme A oxidase 1 (ACOX1) gene, ACOX1 (gene 51); assay: LTEA_HepaRG_ACOX1: Life Technologies and Expression Analysis (LTEA) Assay for Peroxisomal acyl-coenzyme A oxidase 1 (ACOX1) gene using HepaRG (AID 2283467)
# In short: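 ACOX1 transcript levels were quantified by TaqMan qRT-PCR against three housekeeping genes after 48 h chemical exposure of differentiated human HepaRG cells. Exposure used eight half-log steps topping at 100 uM, 0.5% DMSO vehicle, in duplicate. Bidirectional curve fits were made relative to DMSO.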
# [7] = read-out: Alkaline Phosphatase, Placental (ALPP) gene, ALPP (gene 250); assay: LTEA_HepaRG_ALPP: Life Technologies and Expression Analysis (LTEA) Assay for Alkaline Phosphatase, Placental (ALPP) gene using HepaRG (AID 2283468)
# In short: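 qRT-PCR readout of ALPP mRNA (Fluidigm TaqMan), normalized to ACTB/GAPDH/POLR2A, after 48 h chemical exposure of HepaRG cells; 8-point half-log series, top 100 uM, 0.5% DMSO vehicle. Bidirectional curve fit versus DMSO baseline.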
# [8] = read-out: Bcl-2 (BAD) gene, BAD (gene 572); assay: LTEA_HepaRG_BAD: Life Technologies and Expression Analysis (LTEA) Assay for Bcl-2 (BAD) gene using HepaRG (AID 2283469)
# In short: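 Read-out: qRT-PCR of BAD mRNA, normalized to three housekeeping genes. Human HepaRG cultures got 48 h chemical exposure in 0.5% DMSO, duplicate eight-point half-log series topping at 100 uM. Gain or loss of signal fitted versus DMSO vehicle.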
# [9] = read-out: Bcl-2 (BAX) gene, BAX (gene 581); assay: LTEA_HepaRG_BAX: Life Technologies and Expression Analysis (LTEA) Assay for Bcl-2 (BAX) gene using HepaRG (AID 2283470)
# In short: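 Gene expression measured by Fluidigm qRT-PCR with three housekeeping genes for normalisation. HepaRG cells, plated 48 h beforehand, treated 48 h at up to 100 uM (8-point, half-log) in 0.5% DMSO. Bidirectional fitting versus DMSO.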
# [10] = read-out: adenosine kinase (ADK) gene, ADK (gene 132); assay: LTEA_HepaRG_ADK: Life Technologies and Expression Analysis (LTEA) Assay for adenosine kinase (ADK) gene using HepaRG (AID 2283471)
# In short: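 Read-out is ADK transcript level measured by qRT-PCR and normalised to three housekeeping genes. Cells are human HepaRG, dosed for 48 h at up to 100 uM in 0.5% DMSO. Gain or loss of signal is fitted against DMSO controls.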
# [11] = read-out: Alpha-fetoprotein (AFP) gene, AFP (gene 174); assay: LTEA_HepaRG_AFP: Life Technologies and Expression Analysis (LTEA) Assay for Alpha-fetoprotein (AFP) gene using HepaRG (AID 2283472)
# In short: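 AFP transcript measured by TaqMan qRT-PCR with three housekeeping genes for normalization, after 48 h chemical treatment of HepaRG cells (top 100 uM, half-log steps, 0.5% DMSO). Gain or loss fitted against vehicle.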
# BCL2L11 (gene 10018) = assay: LTEA_HepaRG_BCL2L11: Life Technologies and Expression Analysis (LTEA) Assay for Bcl-2 (BCL2L11) gene using HepaRG (AID 2283473)
# In short: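 HepaRG, 48 h exposure, 8-pt half-log series from 100 uM in 0.5% DMSO, duplicates; qRT-PCR (Fluidigm TaqMan) for BCL2L11, housekeeping-normalized; bidirectional curve fit relative to DMSO baseline.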
# [12] = read-out: Apolipoprotein A-V (APOA5) gene, APOA5 (gene 116519); assay: LTEA_HepaRG_APOA5: Life Technologies and Expression Analysis (LTEA) Assay for Apolipoprotein A-V (APOA5) gene using HepaRG (AID 2283474)
# In short: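 HepaRG, 48 h chemical exposure in serum-free induction medium, 8-pt half-log series (top 100 uM), 0.5% DMSO vehicle, duplicates. Readout: APOA5 mRNA by qRT-PCR, housekeeping-normalized; bidirectional fit vs DMSO baseline.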
# [13] = read-out: Apoptosis regulator Bcl-2 (Homo sapiens) (UniProt P10415); assay: LTEA_HepaRG_BCL2: Life Technologies and Expression Analysis (LTEA) Assay for Bcl-2 gene using HepaRG (AID 2283475)
# In short: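 qRT-PCR of BCL2 transcript, normalized to three housekeeping genes (ACTB, GAPDH, POLR2A), after 48 h chemical exposure of HepaRG cells; concentrations top 100 uM with half-log dilutions, 0.5% DMSO vehicle, duplicates; changes up or down fitted relative to vehicle.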
# Caspase-3 (Homo sapiens) = Caspase-3 (Homo sapiens) (UniProt P42574); assay: LTEA_HepaRG_CASP3: Life Technologies and Expression Analysis (LTEA) Assay for cysteine-aspartic acid protease (CASP3) using HepaRG (AID 2283477)
# Chain of Caspase-3 (Homo sapiens) (P42574 whole entry, looked up): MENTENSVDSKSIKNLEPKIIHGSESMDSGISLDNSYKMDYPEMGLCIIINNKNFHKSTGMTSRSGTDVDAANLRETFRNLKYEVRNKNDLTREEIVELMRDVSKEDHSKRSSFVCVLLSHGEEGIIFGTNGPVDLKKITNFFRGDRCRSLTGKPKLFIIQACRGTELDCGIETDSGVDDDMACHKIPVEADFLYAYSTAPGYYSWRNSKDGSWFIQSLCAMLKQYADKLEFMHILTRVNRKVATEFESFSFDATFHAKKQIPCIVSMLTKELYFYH
# In short: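 HepaRG, 48 h exposure, 8 conc. (top 100 uM, half-log steps, duplicate), 0.5% DMSO vehicle; qRT-PCR of CASP3 transcript, housekeeping-normalised (ACTB/GAPDH/POLR2A); bidirectional curve fit vs DMSO baseline.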
# [14] = read-out: ABC Transporter (ABCC3), ABCC3 (gene 8714); assay: LTEA_HepaRG_ABCC3: Life Technologies and Expression Analysis (LTEA) Assay for ABC Transporter (ABCC3) using HepaRG (AID 2283462)
# In short: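 qRT-PCR read-out of ABCC3 transcript, normalized to three housekeeping genes (ACTB, GAPDH, POLR2A), after 48 h chemical exposure of human HepaRG cells. Eight half-log concentrations, highest 100 uM, in 0.5% DMSO; gain or loss fitted relative to DMSO baseline.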
# [15] = read-out: ABC Transporter (ABCC2), ABCC2 (gene 1244); assay: LTEA_HepaRG_ABCC2: Life Technologies and Expression Analysis (LTEA) Assay for ABC Transporter (ABCC2) using HepaRG (AID 2283464)
# In short: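 qRT-PCR (TaqMan, Fluidigm array) read-out of ABCC2 mRNA, normalized to three housekeeping genes. Differentiated HepaRG cells were treated 48 h in serum-free induction medium with 8-point half-log series from 100 uM in 0.5% DMSO; curves fitted bidirectionally relative to DMSO.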
# [16] = read-out: Bcl-2 (BID) gene, BID (gene 637); assay: LTEA_HepaRG_BID: Life Technologies and Expression Analysis (LTEA) Assay for Bcl-2 (BID) gene using HepaRG (AID 2283476)
# In short: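 Duplicate 48 h treatments of HepaRG cells in serum-free induction medium spanned 100 uM downward in half-log steps, 0.5% DMSO. Transcript change quantified by qRT-PCR against three housekeeping genes, fitted up or down versus DMSO.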
# [17] = read-out: ATP-citrate lyase (ACLY), ACLY (gene 47); assay: LTEA_HepaRG_ACLY: Life Technologies and Expression Analysis (LTEA) Assay for ATP-citrate lyase (ACLY) using HepaRG (AID 2283466)
# In short: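 ACLY mRNA quantified by qRT-PCR on Fluidigm arrays against three housekeeping genes, after 48 h chemical treatment of HepaRG cells (top concentration 100 uM, half-log steps, 0.5% DMSO vehicle). Up- or down-regulation fitted relative to DMSO.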
# [18] = read-out: Broad substrate specificity ATP-binding cassette transporter ABCG2 (Homo sapiens) (UniProt Q9UNQ0); assay: LTEA_HepaRG_ABCG2: Life Technologies and Expression Analysis (LTEA) Assay for ABC Transporter (ABCG2) using HepaRG (AID 2283465)
# In short: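 ABCG2 transcript was quantified by TaqMan qRT-PCR against three housekeeping genes in HepaRG cells. Cells were treated in duplicate for 48 h across an 8-point half-log series up to 100 uM, with 0.5% DMSO vehicle. Gain or loss versus DMSO was fit.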
# Chain of Broad substrate specificity ATP-binding cassette transporter ABCG2 (Homo sapiens) (Q9UNQ0 whole entry, looked up): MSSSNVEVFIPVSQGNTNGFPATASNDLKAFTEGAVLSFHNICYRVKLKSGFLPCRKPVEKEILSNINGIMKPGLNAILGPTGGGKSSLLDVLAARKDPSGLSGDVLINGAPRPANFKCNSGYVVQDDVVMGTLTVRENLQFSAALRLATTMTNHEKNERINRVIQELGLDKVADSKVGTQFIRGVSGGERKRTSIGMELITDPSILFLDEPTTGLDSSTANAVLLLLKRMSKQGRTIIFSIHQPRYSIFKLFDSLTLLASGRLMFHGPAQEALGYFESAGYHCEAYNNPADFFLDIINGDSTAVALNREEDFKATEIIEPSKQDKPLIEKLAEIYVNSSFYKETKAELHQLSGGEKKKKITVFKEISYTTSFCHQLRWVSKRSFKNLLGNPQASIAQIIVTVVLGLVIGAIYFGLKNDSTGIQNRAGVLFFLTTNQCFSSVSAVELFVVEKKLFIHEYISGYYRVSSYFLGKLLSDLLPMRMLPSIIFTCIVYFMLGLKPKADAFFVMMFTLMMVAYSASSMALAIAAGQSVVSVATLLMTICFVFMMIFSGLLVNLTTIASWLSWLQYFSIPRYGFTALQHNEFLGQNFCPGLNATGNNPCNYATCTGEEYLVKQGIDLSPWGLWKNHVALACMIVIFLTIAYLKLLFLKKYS
# Chain of Apoptosis regulator Bcl-2 (Homo sapiens) (P10415 whole entry, looked up): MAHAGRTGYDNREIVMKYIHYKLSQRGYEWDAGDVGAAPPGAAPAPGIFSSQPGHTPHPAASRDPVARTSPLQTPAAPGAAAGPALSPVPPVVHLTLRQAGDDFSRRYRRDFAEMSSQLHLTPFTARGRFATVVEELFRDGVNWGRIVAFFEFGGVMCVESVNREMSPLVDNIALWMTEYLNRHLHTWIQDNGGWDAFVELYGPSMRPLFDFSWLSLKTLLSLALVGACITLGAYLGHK
compound,measurement,setting,value
O=C(N[C@@H](Cc1ccccc1)[C@@H](O)C(=O)N1C[C@@H](O)[C@@H](O)C1)c1cc2cc(Cl)ccc2[nH]1,outcome,[1],inactive
same,outcome,[2],inactive
same,AC50,[3],9.92 µM (active)
same,outcome,[4],inactive
same,outcome,[5],inactive
same,outcome,[6],inactive
same,outcome,[7],inactive
same,outcome,[8],inactive
same,outcome,[9],inactive
same,outcome,[10],inactive
same,outcome,[11],inactive
same,outcome,BCL2L11 (gene 10018),inactive
same,outcome,[12],inactive
same,outcome,[13],inactive
same,outcome,Caspase-3 (Homo sapiens),inactive
CCCCOC(=O)CCCCCCCCC(=O)OCCCC,outcome,[1],inactive
same,outcome,[2],inactive
same,outcome,[4],inactive
same,outcome,[14],inactive
same,outcome,[5],inactive
same,outcome,[15],inactive
same,outcome,[7],inactive
same,outcome,[8],inactive
same,outcome,[9],inactive
same,outcome,[10],inactive
same,outcome,[11],inactive
same,outcome,BCL2L11 (gene 10018),inactive
same,outcome,[12],inactive
same,outcome,[13],inactive
same,outcome,[16],inactive
same,outcome,Caspase-3 (Homo sapiens),inactive
COc1ccc(C)cc1N,outcome,[1],inactive
same,outcome,[2],inactive
same,outcome,[3],inactive
same,outcome,[4],inactive
same,outcome,[5],inactive
same,outcome,[15],inactive
same,outcome,[7],inactive
same,outcome,[8],inactive
same,outcome,[9],inactive
same,outcome,[10],inactive
same,outcome,[11],inactive
same,outcome,BCL2L11 (gene 10018),inactive
same,outcome,[12],inactive
same,outcome,[13],inactive
same,outcome,[16],inactive
same,outcome,Caspase-3 (Homo sapiens),inactive
COC(=O)c1ccc(O)cc1,outcome,[1],inactive
same,outcome,[2],inactive
same,outcome,[3],inactive
same,outcome,[4],inactive
same,outcome,[5],inactive
same,outcome,[15],inactive
same,outcome,[17],inactive
same,outcome,[6],inactive
same,outcome,[7],inactive
same,outcome,[8],inactive
same,outcome,[9],inactive
same,outcome,[10],inactive
same,outcome,[11],inactive
same,outcome,BCL2L11 (gene 10018),inactive
same,outcome,[12],inactive
same,outcome,[13],inactive
same,outcome,[16],inactive
same,outcome,Caspase-3 (Homo sapiens),inactive
CCNc1cccc(C)c1,outcome,[1],inactive
same,outcome,[2],inactive
same,outcome,[4],inactive
same,outcome,[14],inactive
same,outcome,[5],inactive
same,outcome,[18],inactive
same,outcome,[17],inactive
same,outcome,[7],inactive
same,outcome,[8],inactive
same,outcome,[9],inactive
same,outcome,[10],inactive
same,outcome,[11],inactive
same,outcome,BCL2L11 (gene 10018),inactive
same,outcome,[12],inactive
same,outcome,[13],inactive
same,outcome,Caspase-3 (Homo sapiens),inactive
CC1(C)CC(N=C=O)CC(C)(CN=C=O)C1 (configuration not stated),outcome,[1],inactive
same,outcome,[2],inactive
same,outcome,[4],inactive
same,outcome,[14],inactive
same,AC50,[5],50 µM (active)
same,outcome,[18],inactive
same,outcome,[7],inactive
same,outcome,[8],inactive
same,outcome,[9],inactive
same,outcome,[10],inactive
same,outcome,[11],inactive
same,outcome,BCL2L11 (gene 10018),inactive
same,outcome,[12],inactive
same,outcome,[13],inactive
same,outcome,[16],inactive
same,outcome,Caspase-3 (Homo sapiens),inactive
NCC1(Cc2noc(=O)[nH]2)CCCCC1,outcome,[1],inactive
same,outcome,[2],inactive
same,outcome,[3],inactive
same,outcome,[4],inactive
same,outcome,[5],inactive
same,outcome,[15],inactive
same,outcome,[18],inactive
same,outcome,[6],inactive
same,outcome,[7],inactive
same,outcome,[8],inactive
same,outcome,[9],inactive
same,outcome,[10],inactive
same,outcome,[11],inactive
same,outcome,BCL2L11 (gene 10018),inactive
same,outcome,[12],inactive
same,outcome,[13],inactive
same,outcome,[16],inactive
same,outcome,Caspase-3 (Homo sapiens),inactive
CC=Cc1ccc(O)c(OC)c1,outcome,[1],inactive
same,outcome,[2],inactive
same,outcome,[3],inactive
same,outcome,[4],inactive
same,outcome,[5],inactive
same,outcome,[15],inactive
same,outcome,[18],inactive
same,outcome,[7],inactive
same,outcome,[8],inactive
same,outcome,[9],inactive
same,outcome,[10],inactive
same,outcome,[11],inactive
same,outcome,BCL2L11 (gene 10018),inactive
same,outcome,[12],inactive
same,outcome,[13],inactive
same,outcome,[16],inactive
same,outcome,Caspase-3 (Homo sapiens),inactive
